Where “and” joins values, the source holds several entries; their conditions need not be identical. Identical values can stand only once.

For orientation: inhibition means the relative decrease from the control value, in per cent. A lower inhibition goes with a response near the control.

In this assay the target is C-X-C chemokine receptor type 6 (Homo sapiens) (UniProt O00574). Description: apelin receptor (APJ) antagonists, SAR follow-up, counter-screen for CXCR6 antagonist project, cell-based, beta-arrestin, DiscoveRx, panel, CHO-K1 (AID 651598). The note with it: CHO-K1 PathHunter beta-arrestin luminescence, antagonist mode; run 3, at 80 µM (top of the series). A general note: Counterscreens check selectivity or assay interference.
C-X-C chemokine receptor type 6 (Homo sapiens), sequence (O00574 whole entry, looked up): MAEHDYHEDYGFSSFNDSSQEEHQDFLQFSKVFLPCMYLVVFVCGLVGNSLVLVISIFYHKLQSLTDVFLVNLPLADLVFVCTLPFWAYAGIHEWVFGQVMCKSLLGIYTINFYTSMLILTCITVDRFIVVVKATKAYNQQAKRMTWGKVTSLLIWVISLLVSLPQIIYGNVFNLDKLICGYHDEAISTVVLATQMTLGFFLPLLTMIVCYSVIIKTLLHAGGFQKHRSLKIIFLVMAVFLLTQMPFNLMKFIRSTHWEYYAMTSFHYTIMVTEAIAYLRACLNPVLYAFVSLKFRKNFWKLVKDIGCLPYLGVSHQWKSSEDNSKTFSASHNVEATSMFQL
Consider `COc1cc(C(=O)NC2CC3CCCC(C2)N3CC(=O)Nc2ccccc2)cc(OC)c1OC` (stereo not drawn), for which the inhibition is 91% and 42.4% and 18.6%.
The compound `COc1cc(C(=O)NC2CCN(CC(=O)Nc3ccccc3)CC2)cc(OC)c1OC` gave an inhibition of 6.56%.
The same measure for `COc1cc(C(=O)NC2CC3CCC(C2)N3CC(=O)Nc2ccccc2)cc(OC)c1OC` (stereo not drawn): 56.5% and 4.53%.

These data come from PubChem BioAssay AID651598 (Sanford-Burnham Center for Chemical Genomics, 2012).
